Screen size: about 310,000 compounds; about 17,000 (5.5%) were called active. Not shown: some 11% with an inconclusive outcome. Only a selection was taken, and actives are over-represented in it overall. Unmarked numbers belong to inactive results. The call rests on the fitted dose curve; in most records, active means well fitted inhibition curve with a large enough effect; inconclusive means small, poorly fitted or top-dose-only effect, or effect the other way; inactive means no such curve, though single readings can be large or run the other way.
molecular target: Nuclear receptor ROR-gamma (Mus musculus) (UniProt P51450); assay: qHTS for inhibitors of ROR gamma transcriptional activity; details: Drosophila S2 Gal4-RORgamma UAS-luciferase reporter, 20 h; series mostly up to 53.6 µM; activity change, negative = inhibition: at the top concentration; further: nearly all actives have a fitted effect of over 60% in size
Sequence (P51450 whole entry, looked up, the tested form may be a part): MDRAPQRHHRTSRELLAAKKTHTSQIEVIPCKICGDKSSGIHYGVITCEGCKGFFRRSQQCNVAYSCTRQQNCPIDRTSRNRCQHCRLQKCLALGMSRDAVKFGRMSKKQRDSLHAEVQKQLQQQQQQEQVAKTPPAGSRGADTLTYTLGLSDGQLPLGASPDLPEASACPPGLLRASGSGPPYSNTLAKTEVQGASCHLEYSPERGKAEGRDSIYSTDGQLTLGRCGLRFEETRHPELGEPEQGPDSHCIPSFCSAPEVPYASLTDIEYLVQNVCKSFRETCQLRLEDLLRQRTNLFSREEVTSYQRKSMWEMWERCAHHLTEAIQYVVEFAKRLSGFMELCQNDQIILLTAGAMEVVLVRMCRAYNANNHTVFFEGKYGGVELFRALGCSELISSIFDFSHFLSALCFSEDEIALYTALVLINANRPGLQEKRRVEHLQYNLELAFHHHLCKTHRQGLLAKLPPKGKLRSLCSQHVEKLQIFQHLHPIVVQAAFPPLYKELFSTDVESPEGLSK
How it was run: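 Compounds are pin-transferred onto Drosophila Schneider cells expressing a copper-inducible Gal4–ROR gamma transactivation domain fusion. After 1 hr, copper sulfate is added to 700 uM final; luciferase is read 20 hr later.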
On the % scale 0 is the no-effect control and ±100 the full control effect; potency means the concentration at half of the fitted maximal effect.

Compound | activity change, negative = inhibition | Potency
Cc1n[nH]c(=O)n1-c1ccc(C(C)C)cc1 | 0.121% | 
COC(=O)c1sc(=S)n(-c2ccccc2)c1N | 0.645% | 
Cc1cccc(N(C(=O)c2sc(C)nc2C)C(C(=O)NCC2CCCO2)c2ccccc2)c1 (centres undefined) | -0.663% | 
CCCSc1nc2sc3c(c2c(=O)n1-c1ccc(OC)cc1)CCN(C)C3 | -3.28% | 
CCCS(=O)(=O)Nc1ccc(-c2cn3c(n2)SCC3)cc1 | 5.34% | 
Cn1nnc(NC(=S)NC(=O)c2ccccc2)n1 |  | 3.55 µM (active)
CCOc1ccc(-n2c(SCC(=O)Nc3ccc(OC)cc3)nc3sc4c(c3c2=O)CCN(C)C4)cc1 | 11.9% | 
CN(C)CCCNC(=S)N1CCN(c2nc(-c3ccccc3)cs2)CC1 | -22.1% | 
O=C(N/N=C/c1ccccc1O)C1CCCC1 |  | 0.158 µM (active)
CCOc1ccccc1N1CN(Cc2ccccc2)CNC1=S |  | 4.47 µM (active)
CC(C)[C@@H]1COC(c2cccc(C3=N[C@H](C(C)C)CO3)c2)=N1 | -41.6% | 
CC(C)n1c(=O)[nH]c2cc(C(=O)Nc3ccccc3)ccc21 |  | 7.94 µM (active)
COC(=O)c1ccc2ccccc2c1OC1OC(CO)C(O)C(O)C1NC(C)=O (centres undefined) | -4.64% | 
COc1ccc(NC(=O)C(C)N2c3cccc4cccc(c34)S2(=O)=O)c(OC)c1 (centres undefined) | 16.9% | 
COc1ccc(Cc2nnc(NC(=O)c3ccc(OC)cc3OC)s2)cc1 | 19.7% | 
CC(=O)c1ccc(NC(=O)c2sc3nc4n(c(=O)c3c2C)CCCCC4)cc1 | 34.7% | 
COCCCNC(=S)N1CCN(c2nc(-c3cccc(OC)c3)cs2)CC1 | 19.9% | 
Cc1ccc(C2SCC(=O)N2c2ccccc2)cc1 (centres undefined) | -32.8% | 
Cc1cc(F)ccc1NC(=S)NCCc1ccccc1 |  | 5.62 µM (active)
CC1CCCCC1NC(=O)CCS(=O)(=O)c1ccc2c(c1)NC(=O)CO2 (centres undefined) | -15.6% | 
O=[N+]([O-])c1ccc(N/N=C/c2ccccc2)cc1 | -1.85% | 
CC1(C)Cc2cccc(OCC(=O)NCc3ccccc3)c2O1 | 29.7% | 
COc1ccc(CNC2CCCCC2)cc1 | -10.4% | 

Compound | activity change, negative = inhibition | Potency
O=C(COC(=O)c1ccc(N2CCCC2=O)cc1)c1ccc(OC(F)F)cc1 | 44.5% | 
Cc1ccc(/C=C2/SC(=S)N(CCC(=O)NCCCN3CCOCC3)C2=O)cc1 | 28.6% | 
CCOC(=O)C1CCN(C(=O)CN2C(=O)c3cccnc3Oc3ccc(C)cc32)CC1 | -7.07% | 
CC(=O)c1ccc2c(c1)OCCOCCOc1ccc(C(C)=O)cc1OCCOCCO2 | 25% | 
COc1ccc(C(=O)CCC(=O)Nc2ccc(Cl)cc2)cc1 | 37% | 
CC1(C)C(C=C(Cl)Cl)C1C(=O)NC(O)C(=O)c1ccccc1 (centres undefined) | 2.63% | 
O=C1CCCc2c1nc(-c1cccc(Cl)c1)n2O | 15.1% | 
Cc1ccc(/C=N/NC(=O)CNC(=O)COc2ccccc2)o1 | 14.7% | 
CCc1ccc(NC(=O)CSc2nc3ccccc3c(=O)n2CCN2CCOCC2)cc1 | 42.2% | 
CN(Cc1ccccc1)C(=O)c1ccc(NC2=NC3CS(=O)(=O)CC3S2)cc1 (centres undefined) | -0.867% | 
Nc1c(Cl)cc(-c2csc(N3CCCC3c3nc4cc(Cl)c(Cl)cc4n3CCOCCO)n2)cc1Cl (centres undefined) |  | 14.1 µM (active)
Cc1ccsc1/C=N/Nc1ccc(Cl)nn1 | -20.8% | 
COC(=O)c1ccc2c(=O)n(CC3CCCO3)c(=S)[nH]c2c1 (centres undefined) |  | 2.82 µM (active)
CC(NC(=O)Nc1ccccc1)c1ccccc1 (centres undefined) | -8.38% | 
COc1cc(C(=O)OC2CCOC2=O)c([N+](=O)[O-])cc1OC (centres undefined) | -3.43% | 
CCc1ccc(N(CC(=O)Nc2sc3c(c2C(=O)OC)CCCC3)S(C)(=O)=O)cc1 | 67.7% | 
Cc1cc(=O)oc2c(C)c(OCC(=O)NCCN3CCOCC3)ccc12 | -6.37% | 
C#CCOc1ccc(/C=C2/C(=O)ON=C2C)cc1OCC | 19.7% | 
O=C(NC(=S)N1CCCCC1c1cccnc1)c1ccccc1 (centres undefined) |  | 0.794 µM (active)
O=C(c1ccc2nc(N3CCOCC3)sc2c1)N1CCN(c2ccc(Cl)cc2)CC1 | 28.8% | 
COc1ccc(C(C(=O)NC2CCCCC2)N(C(=O)c2snc(C(N)=O)c2N)c2ccccc2OC)cc1 (centres undefined) | 44.1% | 
CCCCNC(=O)N(O)C1N(/N=C/c2ccc(N(C)C)cc2)C(=S)SC1(C)C (centres undefined) | -35.3% | 
CCOC(=O)c1ccc(NC(=O)CNC(=O)c2ccco2)cc1 | 0.921% | 

Compound | activity change, negative = inhibition | Potency
CCOc1ccccc1NS(=O)(=O)c1cc2c3c(c1)C(C)C(=O)N3CCC2 (centres undefined) | 8.24% | 
Cc1ccc(S(=O)(=O)NCC(=O)N2CCOCCOCCOCCOCC2)cc1 | -12.4% | 
Cc1ccc2sc(N(CCN(C)C)C(=O)/C=C/c3cccs3)nc2c1C | -30.6% | 
O=C(NC1CCN(S(=O)(=O)c2ccc(F)cc2)CC1)c1ccccc1 | -28.7% | 
CC(=O)c1ccc(S(=O)(=O)N2CCN(C(=O)/C=C/c3ccc4ccccc4n3)CC2)cc1 | 16.1% | 
Cc1ccccc1NC(=O)Nc1ccccc1N1CCCCC1 | -4.44% | 
O=C(O)CCCn1c(=O)c2cccn2c2ccc(F)cc21 | 6.5% | 
Cc1ccc(C)c(C(C)NC(=O)C2CCCO2)c1 (centres undefined) | -25% | 
CCN(CC)S(=O)(=O)c1ccc(C(=O)N2CCN(C3=NS(=O)(=O)c4ccccc43)CC2)cc1 | 21.5% | 
CCCCSc1nnc(-c2ccc(NC(=O)CC)cc2)n1C | 27.9% | 
S=c1[nH]nc(-c2ccco2)n1/N=C/c1ccc(Br)s1 |  | 11.2 µM (active)
COc1cccc(OCc2cc(C(=O)N3CCN(C(=O)c4ccco4)CC3)no2)c1 | 43.6% | 
Cc1cccc(-c2nc3ccccc3c(=O)n2NC(=O)Cc2ccc(Cl)cc2)c1 | 1.19% | 
C/C(=N/NC(=O)c1ccc(NC(=O)c2ccc(F)cc2)cc1)c1ccccc1 | -31.3% | 
C=CS(=O)c1sc(Cl)c(N2CCOCC2)c1[N+](=O)[O-] (centres undefined) |  | 4.47 µM (active)
CCn1ccnc1CNC(=O)CC1C(=O)NCCN1Cc1ccc(F)cc1Cl (centres undefined) | 8.52% | 
O=C(N/C(=C\c1ccc([N+](=O)[O-])cc1)C(=O)N1CCOCC1)c1cccc(Br)c1 | 18.2% | 
CC1CN(C(=O)CCC(=O)NC2CCN(Cc3ccccc3)CC2)c2ccccc2O1 (centres undefined) | -2.46% | 
Cc1nc(-c2ccc(Cl)cc2)sc1C(=O)CBr |  | 5.01 µM (active)
CCOCCCN1C(=O)C2C(C(=O)Nc3ccc(OCC)cc3)C3C=CC2(O3)C1C(=O)NC1CCCCC1 (centres undefined) | -4.56% | 
O=C(O)c1ccc(OCC2CCCO2)cc1 (centres undefined) | -11.8% | 
Cc1cc(=O)oc2c(C)c(OC(C)C(=O)NC3CCN(Cc4ccccc4)CC3)ccc12 (centres undefined) | 0.702% | 
COc1ccc(-c2cn(-c3ccc(C)cc3)c(=O)n2CC(=O)Nc2ccc(OC)c(OC)c2)cc1 | 51% | 
